This passage reports NF-kB reporter, IRF reporter and viability score results from the supplement of paper PMC10646978.

Common to all, as to settings: modulator concentration 10 µM
For assay [1], the system named is RAW-Dual (murine macrophage reporter line). The assay is described as follows: NF-kB reporter (SEAP) activity fold change vs agonist alone; higher = enhanced NF-kB activity. The essentials: (§1)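 RAW-Dual murine macrophage reporter cells were plated at 50 000 per well in 384-well plates, pin-transferred compound to 10 μM final, and pre-incubated for 1 hour at 37 °C before a PRR agonist was added and the cells incubated overnight. NF-κB activity was read from supernatant SEAP with QUANTI-Blue at 620 nm absorbance, and IRF activity from Lucia luciferase with QUANTI-Luc by luminescence. Each signal was expressed as fold change by dividing by the mean agonist-only control on the same plate. Two replicate plates were averaged, with errors obtained by propagation.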

Assay [2] has the same test system. Briefly: IRF reporter (Lucia luciferase) activity fold change vs agonist alone; higher = enhanced IRF activity. In a few lines: as §1
The test system is the same in assay [3]. Briefly: viability score (confluency relative to resting cells, overnight) (fraction); higher = more viable, active = viable (0.7 or more). In a few lines:
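RAW-Dual macrophages in 384-well plates were exposed overnight to compound at 10 μM final. Confluency was imaged with IncuCyte, and two confluency masks were generated with IncuCyte software over all imaged wells. The viability score is confluency expressed relative to resting cells. Compounds were called viable if both masks exceeded 70% of resting cells.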

The mark [4] stands for this setting: agonist: CpG ODN 1826 0.5 ug/mL.

± gives the standard deviation.

As for `Cc1ccc(C2C=C(c3ccccc3)Nc3ncnn32)cc1` (stereo unspecified), the NF-kB reporter in assay [1] (setting [4]) worked out at 0.956 ± 0.089; in assay [1] (agonist: LPS 0.1 ug/mL), 1.07 ± 0.12; in assay [1] (agonist: MPLA […]) it was 0.893 ± 0.064. Moreover, the figures for the IRF reporter in assay [2] (agonist: 3'3'-cGAMP 10 ug/mL), in assay [2] (agonist: LPS 0.1 ug/mL) and in assay [2] (agonist: MPLA […]) were 1.1 ± 0.056, 1.13 ± 0.11 and 1.23 ± 0.35, respectively. For the same compound, in assay [3], the viability score is 0.982 (active).
On to `COC(=O)C(CCSC)NC(=O)c1cc(OC)c(OC)c(OC)c1` (stereo unspecified), for which the results for the NF-kB reporter in assay [1] (setting [4]), in assay [1] (agonist: LPS 0.1 ug/mL) and in assay [1] (agonist: MPLA […]) were 1.08 ± 0.18, 1.09 ± 0.096 and 1.1 ± 0.14, respectively. For the same compound, the IRF reporter was 1.02 ± 0.031 in assay [2] (agonist: 3'3'-cGAMP 10 ug/mL), 0.923 ± 0.089 in assay [2] (agonist: LPS 0.1 ug/mL) and 1.07 ± 0.12 in assay [2] (agonist: MPLA […]). In addition, the viability score in assay [3] was 0.712 (active).
Regarding `N=C(N)Nc1nc(-c2ccccc2)c(-c2ccccc2)s1`, the figures for the NF-kB reporter in assay [1] (setting [4]), in assay [1] (agonist: LPS 0.1 ug/mL) and in assay [1] (agonist: MPLA […]) were 0.98 ± 0.2, 1.23 ± 0.18 and 1.29 ± 0.1, respectively. The IRF reporter in assay [2] (agonist: 3'3'-cGAMP 10 ug/mL) was 1.27 ± 0.06; in assay [2] (agonist: LPS 0.1 ug/mL), 1.26 ± 0.22; in assay [2] (agonist: MPLA […]), 1.33 ± 0.19. Besides, the viability score in assay [3] is 1 (active).
With `COc1cccc(CC(=O)N2CCC(Oc3ccc4ccccc4n3)C2)c1` (stereo unspecified), the NF-kB reporter turned out to be 0.762 ± 0.04 in assay [1] (setting [4]), 1.18 ± 0.14 in assay [1] (agonist: LPS 0.1 ug/mL) and 1 ± 0.077 in assay [1] (agonist: MPLA […]). Besides, the figures for the IRF reporter in assay [2] (agonist: 3'3'-cGAMP 10 ug/mL), in assay [2] (agonist: LPS 0.1 ug/mL) and in assay [2] (agonist: MPLA […]) were 0.938 ± 0.056, 1.18 ± 0.14 and 1.24 ± 0.25, respectively. In assay [3], the viability score is 1 (active).
On to `CS(=O)(=O)O.Cc1ccc(NC(=O)c2ccc(CN3CCN(C)CC3)cc2)cc1Nc1nccc(-c2cccnc2)n1`, for which the NF-kB reporter is 0.119 ± 0.03 in assay [1] (setting [4]), 1.27 ± 0.28 in assay [1] (agonist: LPS 0.1 ug/mL) and 1.89 ± 0.17 in assay [1] (agonist: MPLA […]). In addition, the IRF reporter in assay [2] (agonist: 3'3'-cGAMP 10 ug/mL) amounted to 0.201 ± 0.0064; in assay [2] (agonist: LPS 0.1 ug/mL), 0.97 ± 0.18; in assay [2] (agonist: MPLA […]) it was 1.75 ± 0.3. The viability score in assay [3] is 0.957 (active).
Take `Cc1ccc(OCCSc2nc3ccccc3c(=O)[nH]2)cc1C`: the values for the NF-kB reporter in assay [1] (setting [4]), in assay [1] (agonist: LPS 0.1 ug/mL) and in assay [1] (agonist: MPLA […]) were 0.728 ± 0.2, 1.11 ± 0.13 and 1.02 ± 0.13, respectively. Besides, the IRF reporter was 0.886 ± 0.025 in assay [2] (agonist: 3'3'-cGAMP 10 ug/mL), 1.03 ± 0.22 in assay [2] (agonist: LPS 0.1 ug/mL) and 1.19 ± 0.24 in assay [2] (agonist: MPLA […]). Moreover, the viability score in assay [3] is 0.818 (active).
On to `Oc1ccc(C=NCc2ccccc2)cc1`, for which the NF-kB reporter in assay [1] (setting [4]) was 1.11 ± 0.12; in assay [1] (agonist: LPS 0.1 ug/mL), 1.08 ± 0.079; in assay [1] (agonist: MPLA […]), 1.04 ± 0.038. Further, the IRF reporter in assay [2] (agonist: 3'3'-cGAMP 10 ug/mL) came out at 0.921 ± 0.11; in assay [2] (agonist: LPS 0.1 ug/mL), 0.999 ± 0.05; in assay [2] (agonist: MPLA […]), 1.06 ± 0.19. In assay [3], the viability score is 1 (active).
Take `COc1ccc2c3c1O[C@H]1C[C@@H](O)C=C[C@@]31CCN(C)C2` [Prestw-588]: the NF-kB reporter was determined as 1.13 ± 0.077 in assay [1] (setting [4]), 1.07 ± 0.091 in assay [1] (agonist: LPS 0.1 ug/mL) and 0.95 ± 0.038 in assay [1] (agonist: MPLA […]). In addition, the IRF reporter in assay [2] (agonist: 3'3'-cGAMP 10 ug/mL) came to 0.997 ± 0.056; in assay [2] (agonist: LPS 0.1 ug/mL), 0.987 ± 0.046; in assay [2] (agonist: MPLA […]) it was 0.923 ± 0.16. The viability score in assay [3] is 0.998 (active).
For `Cc1cc(N2CCCC2)nc(Nc2ccc(NC(=O)CC(C)C)cc2)n1`, the NF-kB reporter was found to be 0.131 ± 0.01 in assay [1] (setting [4]), 1.18 ± 0.087 in assay [1] (agonist: LPS 0.1 ug/mL) and 1.31 ± 0.13 in assay [1] (agonist: MPLA […]). Further, the IRF reporter in assay [2] (agonist: 3'3'-cGAMP 10 ug/mL) was 0.947 ± 0.04; in assay [2] (agonist: LPS 0.1 ug/mL), 1.3 ± 0.14; in assay [2] (agonist: MPLA […]) it was 1.49 ± 0.2. In addition, the viability score in assay [3] was 0.939 (active).
On to `Cc1cn(-c2cc(NC(=O)c3ccc(C)c(Nc4nccc(-c5cnccn5)n4)c3)cc(C(F)(F)F)c2)cn1`, for which the NF-kB reporter in assay [1] (setting [4]) came to 0.892 ± 0.22; in assay [1] (agonist: LPS 0.1 ug/mL) it was 1.17 ± 0.059; in assay [1] (agonist: MPLA […]), 0.982 ± 0.063. Further, the IRF reporter in assay [2] (agonist: 3'3'-cGAMP 10 ug/mL) turned out to be 0.867 ± 0.032; in assay [2] (agonist: LPS 0.1 ug/mL) it was 0.943 ± 0.11; in assay [2] (agonist: MPLA […]), 1.19 ± 0.33. In addition, in assay [3], the viability score is 0.988 (active).
As for `CS(=O)(=O)N1CCCCC1C(=O)N(CC1CCCO1)c1nc2c(F)cccc2s1` (stereo unspecified), the NF-kB reporter in assay [1] (setting [4]) came to 0.814 ± 0.072; in assay [1] (agonist: LPS 0.1 ug/mL), 1.02 ± 0.1; in assay [1] (agonist: MPLA […]), 0.773 ± 0.054. Besides, the IRF reporter in assay [2] (agonist: 3'3'-cGAMP 10 ug/mL) is 1.24 ± 0.078; in assay [2] (agonist: LPS 0.1 ug/mL), 1.19 ± 0.077; in assay [2] (agonist: MPLA […]) it was 1.23 ± 0.16. The viability score in assay [3] was 0.966 (active).
Turning to `CCN(CC)CCCC(C)Nc1c2ccc(Cl)cc2nc2ccc(OC)cc12` (stereo unspecified) [Prestw-318], the NF-kB reporter in assay [1] (setting [4]) turned out to be 0.0785 ± 0.011; in assay [1] (agonist: LPS 0.1 ug/mL), 0.167 ± 0.04; in assay [1] (agonist: MPLA […]), 0.447 ± 0.051. Also, the IRF reporter amounted to 0.0346 ± 0.0049 in assay [2] (agonist: 3'3'-cGAMP 10 ug/mL), 1.19 ± 0.22 in assay [2] (agonist: LPS 0.1 ug/mL) and 0.939 ± 0.22 in assay [2] (agonist: MPLA […]). Besides, the viability score in assay [3] was 0.825 (active).
As for `CCOc1ccccc1OCCCCOc1ccc(Cl)c(C)c1`, the NF-kB reporter in assay [1] (setting [4]) worked out at 0.947 ± 0.11; in assay [1] (agonist: LPS 0.1 ug/mL), 1.12 ± 0.081; in assay [1] (agonist: MPLA […]), 1.07 ± 0.084. Further, the IRF reporter in assay [2] (agonist: 3'3'-cGAMP 10 ug/mL) was 0.937 ± 0.1; in assay [2] (agonist: LPS 0.1 ug/mL), 1.03 ± 0.16; in assay [2] (agonist: MPLA […]), 1.15 ± 0.35. Also, the viability score in assay [3] was 1 (active).
